High-throughput results: PubChem, University of Kansas High Throughput Screening Laboratory
Many of the other results were omitted from the sample, so hits are more common in it than they were.
mHTT-CaM PPI inh – disrupts binding of mutant huntingtin to calmodulin; P42858; AlphaScreen His-mHTT/GST-CaM binding, luminescence; inhibition, % at 15 µM; hit rate 3.6% among 190,000; AID 1671202;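 note: 0% = both proteins with DMSO and 100% = one protein alone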
Pf apPOL inh – Pf-apPOL DNA polymerase inhibition | Recombinant Pf-apPOL, molecular beacon fluorescence, 1.5 h | inhibition, % at 10 µM | hit rate 0.25% among 210,000
Active calls of the source: *. Cut-off read from the data, not from the text of the source: active = inhibition above about 50%; inactive = the rest.

How did COc1ccc2c(c1)CN(c1ccc(C)cc1C)CO2 do in these assays?
mHTT-CaM PPI inh: -9; Pf apPOL inh: 0

How did COc1ccc(C2/C=C\CN(C(=O)c3ccccc3)CC(=O)N2Cc2ccc(F)cc2)cc1 (stereo unspecified) do in these assays?
mHTT-CaM PPI inh: 31; Pf apPOL inh: -1

What do the screens show for `Cc1cc(C)c(C)c(S(=O)(=O)NCC(=O)N2CCN(c3ccccc3)CC2)c1C`?
mHTT-CaM PPI inh: 23; Pf apPOL inh: -3

How did COc1ccc2oc(=O)c(C(=O)Nc3ccc(NC(C)=O)cc3)cc2c1 do in these assays?
mHTT-CaM PPI inh: 1; Pf apPOL inh: 7

How did COc1ccccc1/C=C1\C(=O)Nc2ccc(Cl)cc21 do in these assays?
mHTT-CaM PPI inh: 24; Pf apPOL inh: -1

How did Cc1ccccc1NC(=O)N1CCC2(CC1)Nc1ccccc1-n1cccc12 do in these assays?
mHTT-CaM PPI inh: 33; Pf apPOL inh: -2

How did CCOC(=O)c1ccc(-n2sccc2=O)cc1 do in these assays?
Pf apPOL inh: 96*

How did COCCN=C1Nc2ccccc2NC12CCCN(C(=O)Nc1cc(F)cc(F)c1)C2 (stereo unspecified) do in these assays?
mHTT-CaM PPI inh: 100*; Pf apPOL inh: -2

What do the screens show for `CCN(CC)CCNC(=O)C1CCN(c2nnc3ccc(Cl)cn23)CC1`?
mHTT-CaM PPI inh: 3; Pf apPOL inh: -1

What do the screens show for `COc1ccc(OC)c(CN2CCc3nc(Nc4ccc(F)cc4)ncc3C2)c1`?
mHTT-CaM PPI inh: 61*; Pf apPOL inh: -2

Results for COc1ccc(-c2csc(Nc3cccc(C(=O)O)c3)n2)cc1 ?
mHTT-CaM PPI inh: 19; Pf apPOL inh: 1

How did Cc1ccccc1-n1nc2c(c1NC(=O)CSCc1ccccc1)CSC2 do in these assays?
mHTT-CaM PPI inh: 81*; Pf apPOL inh: 1

How did COc1cccc(CNC(=O)C2(C)CCCN(S(=O)(=O)c3ccccc3C)C2)c1 (stereo unspecified) do in these assays?
mHTT-CaM PPI inh: -7; Pf apPOL inh: -4

Results for C#CC1(OCC(O)CN2CCN(c3ccccc3F)CC2)CCCCC1 (stereo unspecified) ?
mHTT-CaM PPI inh: -11; Pf apPOL inh: -6

What do the screens show for `O=S(=O)(Nc1ccc2c(c1)oc1ccccc12)c1ccc2ccccc2c1`?
mHTT-CaM PPI inh: 77*

Results for CCN(CC)S(=O)(=O)c1ccc(-c2csc(=Nc3cccc(C)c3)n2CCCO)cc1 ?
mHTT-CaM PPI inh: 64*; Pf apPOL inh: 0

Results for Cc1cc(/C=C2/C(=O)NC(=O)N(C)C2=O)c(C)n1-c1ccc(F)c(Cl)c1 ?
mHTT-CaM PPI inh: 7; Pf apPOL inh: -4

Results for Cc1ccc(C2=NN(C(=O)CN3CCOCC3)C(c3ccccc3F)C2)cc1 (stereo unspecified) ?
mHTT-CaM PPI inh: 40; Pf apPOL inh: -6

What do the screens show for `O=C(/C=C/c1ccccc1)O/N=C1\CCCc2oc3c(c21)CCCC3`?
mHTT-CaM PPI inh: inactive; Pf apPOL inh: -5

What do the screens show for `COc1ccc(Br)cc1/C=C1/N=C(c2cc(Br)ccc2OC)OC1=O`?
mHTT-CaM PPI inh: 8; Pf apPOL inh: 0

Results for COc1cc(C2=N/C(=C\C=C\c3ccccc3)C(=O)O2)cc(OC)c1OC ?
mHTT-CaM PPI inh: 61*; Pf apPOL inh: 1

Results for CC(C)CC(=O)NC(c1ccccc1)c1ccc2cccnc2c1O (stereo unspecified) ?
mHTT-CaM PPI inh: 100*; Pf apPOL inh: 10

What do the screens show for `CC1(C(=O)NCc2ccccc2)CCCN(C(=O)NC2CCCCC2)C1` (stereo unspecified)?
mHTT-CaM PPI inh: -6; Pf apPOL inh: -2

What do the screens show for `COc1ccc(Nc2ncc3c(n2)CCN(Cc2cccc(C)c2)C3)c(OC)c1`?
mHTT-CaM PPI inh: 9; Pf apPOL inh: -8

What do the screens show for `c1csc(-c2cc3ccccc3[nH]2)c1`?
Pf apPOL inh: 11

How did CNC(=O)N1CCCC(c2cccc(C(=O)N3CCN(c4ccccc4Cl)CC3)c2)C1 (stereo unspecified) do in these assays?
mHTT-CaM PPI inh: 3; Pf apPOL inh: -1

Results for CCOc1ccc(S(=O)(=O)N=C2C=C(Nc3ccc(O)cc3)C(=O)c3ccccc32)cc1 ?
mHTT-CaM PPI inh: 94*; Pf apPOL inh: 0

Results for CN1CCCc2cc(C(CNC(=O)Cc3cccs3)N3CCOCC3)ccc21 (stereo unspecified) ?
mHTT-CaM PPI inh: 29; Pf apPOL inh: -17

How did COc1cc(-c2nc(-c3ccccc3)c(-c3ccc(O)cc3)[nH]2)cc(OC)c1O do in these assays?
mHTT-CaM PPI inh: 88*; Pf apPOL inh: -1

What do the screens show for `O=C(c1ccc(F)cc1)N1CCC(CCNS(=O)(=O)c2ccccc2F)CC1`?
mHTT-CaM PPI inh: 27; Pf apPOL inh: 0

Results for COc1ccc(C(=O)CC2(O)C(=O)N(CCc3ccccc3)c3ccccc32)cc1[N+](=O)[O-] (stereo unspecified) ?
mHTT-CaM PPI inh: 71*; Pf apPOL inh: 15

Results for O=C(O)CCCN1C(=O)CC(N2C(=O)C(=CC=Cc3ccccc3)SC2=S)C1=O (stereo unspecified) ?
mHTT-CaM PPI inh: 54*; Pf apPOL inh: -67

Results for O=C(NC(c1ccccc1)c1ccccc1)c1cccnc1 ?
mHTT-CaM PPI inh: -5; Pf apPOL inh: 3

Results for Cc1c(Cc2ccccc2)sc(N)c1C(N)=O ?
mHTT-CaM PPI inh: 75*; Pf apPOL inh: -6

How did Cc1ccc(Cn2cc(/C=C(\C#N)C(=O)NCC3CCCO3)c3ccccc32)cc1 (stereo unspecified) do in these assays?
mHTT-CaM PPI inh: 24; Pf apPOL inh: -1

What do the screens show for `CCN1CCc2c(sc(NC(=O)Nc3ccc(Cl)c(Cl)c3)c2C(N)=O)C1`?
mHTT-CaM PPI inh: 85*; Pf apPOL inh: 0

What do the screens show for `O=C(C(Cc1ccccc1)N1C(=O)c2ccccc2C1=O)N1CCN(c2ccc(F)cc2)CC1` (stereo unspecified)?
mHTT-CaM PPI inh: 51*; Pf apPOL inh: -14

What do the screens show for `CCCCC[C@@H](C)N1C[C@@H](COCc2ccccc2)Oc2cc(N3CC[C@H](N(C)C)C3)ccc2S1(=O)=O`?
mHTT-CaM PPI inh: 100*; Pf apPOL inh: -6

How did COc1ccc(-c2coc3c2c(C)cc2oc(=O)c4c(c23)CCC4)cc1 do in these assays?
mHTT-CaM PPI inh: 4; Pf apPOL inh: 86*

Results for OCCNc1nc(N2CCCCC2)nc(N2CCCCC2)n1 ?
mHTT-CaM PPI inh: -13

What do the screens show for `Cc1ccc(/C=C(\C#N)c2[nH]nc(N)c2C#N)cc1`?
mHTT-CaM PPI inh: 31; Pf apPOL inh: -1

What do the screens show for `CCC(=O)N1CCCN(Cc2nc(-c3ccc(Cl)cc3)no2)CC1`?
mHTT-CaM PPI inh: 9; Pf apPOL inh: -12

How did CCc1nc(N=C(N)N)nc2cc(C)ccc12 do in these assays?
mHTT-CaM PPI inh: -2; Pf apPOL inh: -1

How did CCC(=O)NCCc1csc(C2CCCN(C(=O)C3CCCC3)C2)n1 (stereo unspecified) do in these assays?
mHTT-CaM PPI inh: 4; Pf apPOL inh: -5

Results for COc1ccc(OC)c(CN2C(=O)c3ccccc3C2C(=O)NC2CCCC(C)C2C)c1 (stereo unspecified) ?
mHTT-CaM PPI inh: -4; Pf apPOL inh: -7

How did O=Cc1ccc(-c2ccc(Br)c(Cl)c2)o1 do in these assays?
mHTT-CaM PPI inh: 4; Pf apPOL inh: -10

How did COc1ccc(NC(=O)CN2C(=O)C(c3ccc(OC)cc3)=NC2(C)C)cc1 do in these assays?
mHTT-CaM PPI inh: 1; Pf apPOL inh: -5
